Bioassay records (PubChem BioAssay)
In the library only some 3.4% were active in any assay of this set; here they are far more common.
MITF inh: MITF inhibitors, primary screen, biochemical, AlphaScreen, human | Microphthalmia-associated transcription factor (Homo sapiens), O75030 | AlphaScreen MITF homodimerization, bead proximity signal | inhibition, % at 2.6 µM | hit rate 0.91% among 650,000; in the data active means inhibition above about 50%
FBW7 act: FBW7 E3 ligase activators, primary screen, biochemical, AlphaScreen, human. normalized activity (activation), % at 26.1 µM. AlphaScreen FBW7–phospho-cyclin E peptide binding, activator screen. AID 1259310, 2017. hit rate 0.13% among 650,000. F-box/WD repeat-containing protein 7 (Homo sapiens), Q969H0; in the data active means normalized activity above about 1.9%;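 further: purified mutant Fbw7 with reduced substrate affinity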
Target sequence (Q969H0 whole entry, looked up): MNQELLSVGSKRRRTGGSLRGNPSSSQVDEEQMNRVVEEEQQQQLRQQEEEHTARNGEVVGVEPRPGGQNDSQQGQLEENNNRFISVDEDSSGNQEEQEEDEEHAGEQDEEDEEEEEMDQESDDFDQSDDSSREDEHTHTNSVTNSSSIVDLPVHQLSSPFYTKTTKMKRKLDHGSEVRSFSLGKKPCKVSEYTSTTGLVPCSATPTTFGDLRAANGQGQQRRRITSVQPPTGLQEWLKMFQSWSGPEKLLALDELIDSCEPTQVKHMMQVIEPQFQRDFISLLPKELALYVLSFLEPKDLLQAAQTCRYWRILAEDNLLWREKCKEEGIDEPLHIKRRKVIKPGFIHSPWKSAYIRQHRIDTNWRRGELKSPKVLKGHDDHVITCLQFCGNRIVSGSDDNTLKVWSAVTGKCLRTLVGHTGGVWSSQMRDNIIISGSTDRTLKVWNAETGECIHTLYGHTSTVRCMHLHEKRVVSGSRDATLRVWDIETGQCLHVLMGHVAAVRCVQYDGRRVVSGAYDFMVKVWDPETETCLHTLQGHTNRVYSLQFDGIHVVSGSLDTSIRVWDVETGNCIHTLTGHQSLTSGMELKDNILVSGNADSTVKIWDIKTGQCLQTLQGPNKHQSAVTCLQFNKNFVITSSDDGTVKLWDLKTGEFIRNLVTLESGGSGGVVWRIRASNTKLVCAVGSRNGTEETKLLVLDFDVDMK
TEAD-YAP block: TEAD-YAP interaction inhibition, primary screen, TEAD-YAP interaction inhibitor project, luminescence, HEK-TIYL cells | AID 1259422, 2018 | inhibition, % at 9.12 µM | TEAD-Gal4/YAP UAS-luciferase luminescence | hit rate 1.4% among 640,000; in the data active means inhibition above about 32%
GPR151 ag: activators of human GPR151, primary screen, cell-based, PathHunter beta-arrestin, luminescence. G-protein coupled receptor 151 (Homo sapiens), Q8TDV0. AID 1508602, 2020. hit rate 1% among 650,000. activation, % at 11.2 µM. PathHunter beta-arrestin GPR151 cells; in the data active means activation above about 4.9%
MITF inh conf: MITF inhibitors, retest of hits, confirmation, biochemical, AlphaScreen, triplicate | shares compounds with MITF inh | AID 1259372, 2018 | inhibition, % at 2.6 µM | hit rate 16% among 4,700 | AlphaScreen MITF homodimerization, biotin/His-MITF beads;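 active means inhibition above a cutoff derived from the DMSO control wells, cut at about 28% in these data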;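 further: inhibitors lower the bead chemiluminescence by keeping MITF from dimerizing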
AS interf DR: AlphaScreen optical interference compounds, dose response, counter-screen, biochemical, HTS. shares compounds with MITF inh. AlphaScreen optical interference counterscreen, cell-free. IC50, µM. hit rate 6% among 480. AID 1259373, 2018; call rule not given here
AS interf ctr: AlphaScreen optical interference compounds, counter-screen for MITF inhibitor project, biochemical, triplicate. LysRS AlphaScreen counterscreen, signal interference. hit rate 7.6% among 4,700. AID 1259376, 2018. shares compounds with MITF inh. inhibition, % at 2.6 µM;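 active means inhibition above a cutoff derived from the DMSO control wells, cut at about 30% in these data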
Hits are given with their value; i = inactive; nt = no result shown.

SMILES | MITF inh | FBW7 act | TEAD-YAP block | GPR151 ag | MITF inh conf | AS interf ctr | others
Cc1cc(Cl)ccc1Nc1nc(N2CC(C)OC(C)C2)nc2c1cnn2C (stereo unspecified) | i | i | i | i | nt | nt
CC(C)(C)CNC(=O)c1cn2ccsc2n1 | i | i | i | i | nt | nt
O=C(CN(c1ccc(Br)cc1)S(=O)(=O)c1ccccc1)NCc1ccco1 | i | i | i | i | nt | nt
O=C(O)CC(CCc1ccccc1)CC(=O)O | 61 | i | i | i | i | i
Cc1ccc(OCCOCCN2CCN(C)CC2)cc1 | 60 | i | i | i | i | i
Cc1[nH]n(-c2ncc(C(=O)O)c(=O)[nH]2)c(=O)c1Cc1ccccc1 | 82.6 | i | i | i | 63.5 | 94.7
Cc1ccc(NC(=O)C(=O)NCCN2CCN(C(=O)c3ccccc3)CC2)cc1 | i | i | i | i | nt | nt
COCCCNCCCOc1ccc(OCc2ccccc2)cc1 | 54 | i | i | i | i | i
CCc1ccc2oc(-c3cc(N)ccc3Cl)nc2c1 | i | i | i | i | nt | nt
CCOC(=O)c1cnc(-n2[nH]c(C)c(CCO)c2=O)[nH]c1=O | 86.2 | i | i | i | i | 64.5
N#C/C(=C\c1ccc(Br)cc1)C(=O)NCCc1ccccc1 | i | i | i | i | nt | nt
FC(F)(F)c1cc(-c2ccccc2)n2c(n1)nc1ccccc12 | i | i | i | i | nt | nt
CCn1c2ccccc2c2cc(CN3CCN(Cc4cc(OC)c(OC)cc4OC)CC3)ccc21 | 69 | i | i | i | i | i
CCn1c(=O)c2ccccc2n2c(SCC(=O)NC3CCCCC3)nnc12 | i | i | i | i | nt | nt
COc1ccc(/C=C2/C(=O)NC(=O)N(C3CCCCC3)C2=O)cc1 | i | i | i | i | nt | nt
O=C(c1ccccc1F)N1CCN(Cc2cccnc2)CC1 | 63 | i | i | i | i | i
CN(Cc1ccco1)S(=O)(=O)c1ccc2[nH]cc(C(=O)O)c(=O)c2c1 | 54 | i | i | i | 30 | i | AS interf DR=i
O=C(O)CCCn1c(=O)oc2ccccc21 | i | i | i | i | nt | nt
CC(C)CCNC(=O)C(=O)NCC1OCCCN1S(=O)(=O)c1ccc(F)cc1 (stereo unspecified) | 66.7 | i | i | i | i | i
Cc1n[nH]c(C)c1CNC(=O)c1ccc(OC2CCN(C(=O)C3CC3)CC2)cc1 | i | i | i | i | nt | nt
CC1(C)CC(=O)C2=C(C1)Nc1ccccc1NC2c1ccc(-c2ccccc2[N+](=O)[O-])o1 (stereo unspecified) | i | i | i | i | nt | nt
O=C(NCc1ccccc1)C1CN(Cc2ccco2)CCN1C(=O)NCc1ccco1 (stereo unspecified) | i | i | i | i | nt | nt
OCCC1CCCCN1c1ccnc2c(-c3ccccc3)cnn12 (stereo unspecified) | i | i | 89 | i | nt | nt
Cn1c(=O)c2ccccc2n2c(SCC(=O)NC3CCCCC3)nnc12 | 73 | i | i | i | i | i
CCOC(=O)c1c(C)c(C(=O)NCCc2ccccc2OC)c(C)n1C | 55 | i | i | i | i | i
SMILES | MITF inh | FBW7 act | TEAD-YAP block | GPR151 ag | MITF inh conf | AS interf ctr | others
c1ccc(CN2CCN(C3CCCC3)CC2)nc1 | 74 | i | i | i | i | i
COc1ccc(CN2CCN(Cc3ccc(F)cc3)CC2)c(OC)c1 | 81.2 | i | i | i | i | i
Cc1nc2c(-c3ccccc3)c(C)nn2c(C)c1CC(=O)NC(C)c1ccccc1 (stereo unspecified) | i | i | i | i | nt | nt
CNC(=O)/C(C#N)=C\c1cc(C)n(-c2ccc(N3CCOCC3)cc2)c1C | i | i | i | i | nt | nt
Cc1cc(=O)[nH]c(N/N=C/c2cc3c4c(c2O)CCCN4CCC3)n1 | i | i | 86 | i | nt | nt
Cc1cc(/C=C(\C#N)c2nc3ccccc3[nH]2)c(C)n1C1CC1 | i | i | i | i | nt | nt
CN(C)S(=O)(=O)c1ccc(C(=O)Nc2ncnc3c2CCC3)cc1 | 55 | i | i | i | i | i
Cc1nc2ccccn2c1-c1csc(Nc2ccc(O)cc2)n1 | i | i | i | i | nt | nt
CN(Cc1ccccc1)S(=O)(=O)c1cc(Br)cnc1N | i | i | i | i | nt | nt
CCOc1ccc(N=c2sc(C3=c4ccccc4=NC3=O)c(O)n2-c2ccc(OCC)cc2)cc1 | 113 | i | i | i | i | i
Cn1c(C(=O)NCCCN2CCCC2)cc2sccc21 | i | i | i | i | nt | nt
COc1cc(CN2CCN(C3CCCCCC3)CC2)cc(OC)c1O | 58 | i | i | i | i | i
CCOc1ccccc1/C=N\NC(=O)c1ccco1 | 70 | i | i | i | i | i
O=C(/C=C/c1ccccc1Cl)NC(=S)NNC(=O)c1cccs1 | i | i | i | i | nt | nt
N#Cc1c(SCC(=O)O)nc2c(c1-c1ccco1)CCC2 | 60 | i | i | i | 72 | i | AS interf DR=i
CCCCc1nc2ccccc2c(NC(=O)CN2CCN(C(=O)c3ccco3)CC2)c1CCC | 65 | i | i | i | i | i
CCOC(=O)c1cnc(N2CCOCC2)[nH]c1=O | i | i | i | i | nt | nt
Cc1ccc(-n2c3c(cc(C(=O)Nc4cccc(F)c4)c2=O)C(=O)CCC3)cc1 | i | i | i | i | nt | nt
Cc1ccc(Oc2ccc(N3C(=O)C4C5CCC(C5)C4C3=O)cc2)cc1 (stereo unspecified) | i | i | i | i | nt | nt
COC(=O)CN1C(=O)S/C(=C/c2ccc([N+](=O)[O-])o2)C1=O | 62 | i | i | i | 47 | i | AS interf DR=i
Clc1cc(Br)ccc1OCCn1ccnc1 | 53.8 | i | i | i | i | i
O=C(C1CCN(Cc2ccccc2)CC1)N1CCN(C/C=C/c2ccccc2)CC1 | 59.6 | i | i | i | i | i
COC(=O)CN1CCN(Cc2nc3ccccc3[nH]2)CC1 | 52 | i | i | i | i | i
COC(=O)c1ccc(-n2c(C)cc(/C=C(\C#N)C(=O)N3CCOCC3)c2C)cc1 | i | i | i | i | nt | nt
CS(=O)(=O)N(CC(=O)N1CCN(Cc2ccc3c(c2)OCO3)CC1)c1ccccc1 | i | i | i | i | nt | nt
CCOc1ccccc1OCCCNCCO | 57.9 | i | i | i | i | i
Cn1cc(-c2ccc3ccccc3n2)c(=O)c2cc([N+](=O)[O-])ccc21 | i | i | i | i | nt | nt
CC(C)c1cccc(OCCCN2CCOCC2)c1 | 56 | i | i | i | i | i
O=C1Nc2ccccc2/C1=C/c1nc2ccccc2c(=O)n1-c1cccc([N+](=O)[O-])c1 | i | i | i | i | nt | nt
